We go through 35 sequences from publication PMC12820563, “FoxP3 forms a head-to-head dimer in vivo and stabilizes its multimerization on adjacent microsatellites”.

In all, about 16,000 sequences were measured (“rpm ratio (pull-down/input)”: median about 0.5, highest 2% from about 5.5 on). The entries come from a sample that favours the highest values as a whole.

The assay deals with T1, MBP-FoxP3dN (Mus musculus, UniProt Q99JB6 188-423).
T1 sequence: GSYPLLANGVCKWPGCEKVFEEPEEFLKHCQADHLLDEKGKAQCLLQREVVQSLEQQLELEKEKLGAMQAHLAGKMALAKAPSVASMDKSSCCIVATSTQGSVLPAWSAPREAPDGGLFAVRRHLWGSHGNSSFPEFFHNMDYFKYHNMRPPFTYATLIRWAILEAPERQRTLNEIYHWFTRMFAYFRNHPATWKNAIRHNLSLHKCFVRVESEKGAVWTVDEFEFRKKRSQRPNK
As to the kind of experiment: PD-seq (MBP pull-down with sequencing); 20 mM Tris-HCl pH 7.5, 100 mM NaCl, 1.5 mM MgCl2, 0.4 uM protein, 0.1 uM dsDNA library, 30 min, room temperature, amylose pull-down; high values mean tight binding. Conditions: protein: recombinant; tags: His6-MBP; chain copies: 2; dsDNA, one strand shown. The essentials: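 Binding is the reads-per-million enrichment of pull-down relative to input, pooled across replicates. For this, 0.4 µM His6-MBP-tagged mouse FoxP3 or FoxP1 fragment lacking the N-terminus, made in E. coli, was incubated with 0.1 µM Klenow-filled double-stranded degenerate DNA library for 30 min at room temperature in Tris pH 7.5 buffer with NaCl and MgCl2. Complexes bound to amylose resin were washed three times before proteinase K released the DNA for PCR barcoding and Illumina sequencing.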
In the case of “GATGATTGTTCTCCCAGCTGATGAATTGTGATGATCGAGTAAACAAATTTTCCTAATCTTTCTGTTCAAGCGCCATCTAC”, the binding signal was 2.48 RPM ratio (pull-down/input). For the sequence “GATGATTGTTCTCCCAGCTGATGAATTTCATGATTCGAGTAAACAAATTTTCCTAATCTTTCTGTTCAAGCGCCATCTAC”, the binding signal was 0.692 RPM ratio (pull-down/input). Under “GATGATTGTTCTCCCAGCTGATGAATTAGTTAGTTCGAGTAAACAAATTTTCCTAATCTTTCTGTTCAAGCGCCATCTAC” stands 4.22 RPM ratio (pull-down/input); under “GATGATTGTTCTCCCAGCTGATGAATTCTATTTGTCGAGTAAACAAATTTTCCTAATCTTTCTGTTCAAGCGCCATCTAC”, 5.87 RPM ratio (pull-down/input).

As for “GATGATTGTTCTCCCAGCTGATGAATTTTGCGTATCGAGTAAACAAATTTTCCTAATCTTTCTGTTCAAGCGCCATCTAC”, the binding signal is 3.74 RPM ratio (pull-down/input). For “GATGATTGTTCTCCCAGCTGATGAATTGCTTATTTCGAGTAAACAAATTTTCCTAATCTTTCTGTTCAAGCGCCATCTAC” the value was 2.46 RPM ratio (pull-down/input); for “GATGATTGTTCTCCCAGCTGATGAATTATTTTGTTCGAGTAAACAAATTTTCCTAATCTTTCTGTTCAAGCGCCATCTAC”, 1.15 RPM ratio (pull-down/input); for “GATGATTGTTCTCCCAGCTGATGAATTGGTTGTGTCGAGTAAACAAATTTTCCTAATCTTTCTGTTCAAGCGCCATCTAC”, 5.42 RPM ratio (pull-down/input). Regarding “GATGATTGTTCTCCCAGCTGATGAATTGTTATTATCGAGTAAACAAATTTTCCTAATCTTTCTGTTCAAGCGCCATCTAC”, the binding signal was 5.54 RPM ratio (pull-down/input).

Regarding “GATGATTGTTCTCCCAGCTGATGAATTCTATATATCGAGTAAACAAATTTTCCTAATCTTTCTGTTCAAGCGCCATCTAC”, the binding signal is 1.18 RPM ratio (pull-down/input).

In the case of “GATGATTGTTCTCCCAGCTGATGAATTTAGAGACTCGAGTAAACAAATTTTCCTAATCTTTCTGTTCAAGCGCCATCTAC”, the binding signal was 0.585 RPM ratio (pull-down/input).

For “GATGATTGTTCTCCCAGCTGATGAATTCGCTGCATCGAGTAAACAAATTTTCCTAATCTTTCTGTTCAAGCGCCATCTAC”, the binding signal is 1.02 RPM ratio (pull-down/input). Take “GATGATTGTTCTCCCAGCTGATGAATTGTGATTGTCGAGTAAACAAATTTTCCTAATCTTTCTGTTCAAGCGCCATCTAC”: the binding signal is 4.91 RPM ratio (pull-down/input). Consider “GATGATTGTTCTCCCAGCTGATGAATTAAACCTTTCGAGTAAACAAATTTTCCTAATCTTTCTGTTCAAGCGCCATCTAC”, for which the binding signal is 0.318 RPM ratio (pull-down/input).

Turning to “GATGATTGTTCTCCCAGCTGATGAATTACGCATGTCGAGTAAACAAATTTTCCTAATCTTTCTGTTCAAGCGCCATCTAC”, the binding signal was 6.15 RPM ratio (pull-down/input). For “GATGATTGTTCTCCCAGCTGATGAATTTGGGTGGTCGAGTAAACAAATTTTCCTAATCTTTCTGTTCAAGCGCCATCTAC” the value was 0.682 RPM ratio (pull-down/input); for “GATGATTGTTCTCCCAGCTGATGAATTTGTTCTTTCGAGTAAACAAATTTTCCTAATCTTTCTGTTCAAGCGCCATCTAC”, 2.28 RPM ratio (pull-down/input). For “GATGATTGTTCTCCCAGCTGATGAATTTGTCTATTCGAGTAAACAAATTTTCCTAATCTTTCTGTTCAAGCGCCATCTAC” the value was 5.7 RPM ratio (pull-down/input); for “GATGATTGTTCTCCCAGCTGATGAATTCGTGGCATCGAGTAAACAAATTTTCCTAATCTTTCTGTTCAAGCGCCATCTAC”, 1.13 RPM ratio (pull-down/input); for “GATGATTGTTCTCCCAGCTGATGAATTCGCAATTTCGAGTAAACAAATTTTCCTAATCTTTCTGTTCAAGCGCCATCTAC”, 1.92 RPM ratio (pull-down/input). As to “GATGATTGTTCTCCCAGCTGATGAATTTTGCGATTCGAGTAAACAAATTTTCCTAATCTTTCTGTTCAAGCGCCATCTAC”, the binding signal is 2.4 RPM ratio (pull-down/input). In the case of “GATGATTGTTCTCCCAGCTGATGAATTGTTTTGTTCGAGTAAACAAATTTTCCTAATCTTTCTGTTCAAGCGCCATCTAC”, the binding signal was 4.09 RPM ratio (pull-down/input). For “GATGATTGTTCTCCCAGCTGATGAATTGCAATCATCGAGTAAACAAATTTTCCTAATCTTTCTGTTCAAGCGCCATCTAC” the value was 2.79 RPM ratio (pull-down/input). Under “GATGATTGTTCTCCCAGCTGATGAATTAGTTATGTCGAGTAAACAAATTTTCCTAATCTTTCTGTTCAAGCGCCATCTAC” stands 3.79 RPM ratio (pull-down/input); under “GATGATTGTTCTCCCAGCTGATGAATTTGTGTCGTCGAGTAAACAAATTTTCCTAATCTTTCTGTTCAAGCGCCATCTAC”, 5 RPM ratio (pull-down/input); under “GATGATTGTTCTCCCAGCTGATGAATTCTTTTGATCGAGTAAACAAATTTTCCTAATCTTTCTGTTCAAGCGCCATCTAC”, 0.285 RPM ratio (pull-down/input). Under “GATGATTGTTCTCCCAGCTGATGAATTCGCATTATCGAGTAAACAAATTTTCCTAATCTTTCTGTTCAAGCGCCATCTAC” stands 3.53 RPM ratio (pull-down/input); under “GATGATTGTTCTCCCAGCTGATGAATTTGTATATTCGAGTAAACAAATTTTCCTAATCTTTCTGTTCAAGCGCCATCTAC”, 6.34 RPM ratio (pull-down/input); under “GATGATTGTTCTCCCAGCTGATGAATTCGGCATCTCGAGTAAACAAATTTTCCTAATCTTTCTGTTCAAGCGCCATCTAC”, 7.14 RPM ratio (pull-down/input).

As for “GATGATTGTTCTCCCAGCTGATGAATTTTGTATCTCGAGTAAACAAATTTTCCTAATCTTTCTGTTCAAGCGCCATCTAC”, the binding signal was 5.89 RPM ratio (pull-down/input). Under “GATGATTGTTCTCCCAGCTGATGAATTTATCTCCTCGAGTAAACAAATTTTCCTAATCTTTCTGTTCAAGCGCCATCTAC” stands 0.631 RPM ratio (pull-down/input); under “GATGATTGTTCTCCCAGCTGATGAATTCGGGCATTCGAGTAAACAAATTTTCCTAATCTTTCTGTTCAAGCGCCATCTAC”, 4.9 RPM ratio (pull-down/input); under “GATGATTGTTCTCCCAGCTGATGAATTCTTTTTGTCGAGTAAACAAATTTTCCTAATCTTTCTGTTCAAGCGCCATCTAC”, 0.437 RPM ratio (pull-down/input). Under “GATGATTGTTCTCCCAGCTGATGAATTGCATCATTCGAGTAAACAAATTTTCCTAATCTTTCTGTTCAAGCGCCATCTAC” stands 5.15 RPM ratio (pull-down/input); under “GATGATTGTTCTCCCAGCTGATGAATTCCCCCACTCGAGTAAACAAATTTTCCTAATCTTTCTGTTCAAGCGCCATCTAC”, 0.253 RPM ratio (pull-down/input).
